Shown are actives, neighbours in structure and some others; about 19% of the full set was active somewhere.
IL1B secr inh: qHTS for Inhibitors of Inflammasome Signaling: IL-1-beta AlphaLISA Primary Screen; AID 743279, 2014; THP-1 LPS/ATP IL-1B secretion, AlphaLISA, 16 h; stronger effect = lower value; activity change, % at 57.5 µM; 360,000 compounds, 4.7% hits; in the data active = activity change below about -50%; inconclusive = mostly about -30% to -49%
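Secreted IL-1B measured by AlphaLISA bead assay after 16 h compound exposure of THP-1 cells; compounds (final up to 57.5 uM) added 1 h before LPS (250 ng/mL) and ATP (1.25 mM) stimulation; lower signal means less secretion.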
DT40 TDP1 CPT: qHTS for Inhibitors of human tyrosyl-DNA phosphodiesterase 1 (TDP1): qHTS in cells in presence of CPT; chicken DT40 Tdp1-/-;hTDP1 cells + 20 nM CPT, ATP luminescence, 48 h; Potency, µM (series often up to 46.2 µM), most hits filed as inhibitors; 420,000 compounds, 12% hits; AID 686979, 2013; note: nearly all actives have a fitted effect of over 55% in size
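Cell growth measured by CellTiter-Glo luminescence after a minimum 48 h, 37 C compound exposure with 20 nM CPT in Tdp1-knockout DT40 cells stably expressing hTDP1, seeded 400/well; qHTS titration format.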
TDP1 cell noCPT: qHTS for Inhibitors of human tyrosyl-DNA phosphodiesterase 1 (TDP1): qHTS in cells in absence of CPT | Potency, µM (top dose mostly 46.2 µM), most hits filed as inhibitors | 420,000 compounds, 15% hits | DT40 Tdp1-/- hTDP1 cells, no CPT, ATP luminescence, 48 h; note: nearly all actives have a fitted effect of over 55% in size
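Readout: luminescence from CellTiter-Glo after 30 min in the dark at RT. Cells: DT40 Tdp1-/- with stable hTDP1, 400/well. Exposure: compounds alone, ≥48 hr, 37 °C.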
HT1080-NT tox: qHTS for induction of synthetic lethality in tumor cells producing 2HG: qHTS for the HT-1080-NT fibrosarcoma cell line | HT-1080-NT fibrosarcoma viability, CellTiter-Glo ATP luminescence, 48 h | Potency, µM (doses to about 46.1 µM), actives largely listed as cytotoxic | 360,000 compounds, 1.6% hits;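 note: NT is the 2HG producing partner of a matched IDH1 knockdown line; nearly all actives have a fitted effect of over 55% in size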
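A 48-hour cytotoxicity screen used HT-1080-NT cells plated 2 hours before compound delivery. ATP-based CellTiter-Glo luminescence measured viability, normalized to DMSO and no-cell controls.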
HT1080 IDH1KD tx: qHTS for induction of synthetic lethality in tumor cells producing 2HG: qHTS for the HT-1080-IDH1KD cell line. HT-1080 IDH1 knockdown viability, ATP luminescence, 48 h. Potency, µM (top dose mostly 46.1 µM), actives largely listed as cytotoxic. 360,000 compounds, 2% hits. AID 686971, 2013
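Assay cells: HT-1080 with IDH1 knockdown, 750 per well, RPMI/5% FBS. Exposure: 48 h at 37 °C following 2 h pre-incubation. Read: CellTiter-Glo luminescence; fitted concentration-response, curve class assigned.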
Of the large screens only hits and unclear results are named; the others gave an inactive call. Unless noted, calls come from the whole dose curve; as a rule, active = well fitted curve in the direction sought with a large enough effect; inconclusive = small, poorly fitted or top-dose-only effect, or another doubt; inactive = no such curve, though single readings can be large; an effect the other way counts as inactive or inconclusive.

O=C(N/N=C/c1cc(Br)c(O)c(Br)c1O)c1cccnc1	DT40 TDP1 CPT 20.6µM, TDP1 cell noCPT inconclusive, HT1080-NT tox inconclusive, HT1080 IDH1KD tx 10.3µM
COc1cc(OC)nc(C(NC(=O)C2CCN(Cc3ccc(Oc4ccccc4)cc3)CC2)c2ccccc2C)n1 (configuration not stated)	IL1B secr inh -57.8, DT40 TDP1 CPT inconclusive, TDP1 cell noCPT inconclusive, HT1080-NT tox 16.4µM, HT1080 IDH1KD tx inconclusive
Cc1csc(-c2nc3ccccc3n2C(C(=O)NC(C)(C)C)c2cc3ccccc3o2)c1 (configuration not stated)	DT40 TDP1 CPT inconclusive, TDP1 cell noCPT 14.6µM, HT1080-NT tox inconclusive, HT1080 IDH1KD tx inconclusive
COC(=O)[C@]12CCCCC=C1N(CCc1ccc(OC)c(OC)c1)C(=O)[C@H](CC(=O)NCc1cccs1)C2	DT40 TDP1 CPT 21µM, TDP1 cell noCPT 16µM
COC(=O)c1ccc(NC(=O)C(=O)NCC2CCCO2)cc1 (configuration not stated)	DT40 TDP1 CPT inconclusive
O=C(COC(=O)C1CCC1)NCc1ccccc1	none
Cn1c(C(=O)N2CCCC(Nc3ccc(F)cc3)C2)cc2ccccc21 (configuration not stated)	none
O=[N+]([O-])c1cccc(OCCCN2CCC(Cc3ccccc3)CC2)c1	IL1B secr inh -73, DT40 TDP1 CPT inconclusive, TDP1 cell noCPT inconclusive, HT1080-NT tox inconclusive, HT1080 IDH1KD tx inconclusive
CCOC(=O)[C@]12CCCC=C1N(Cc1ccco1)C(=O)[C@H](CC(=O)NCC1CCCCC1)C2	DT40 TDP1 CPT inconclusive, TDP1 cell noCPT inconclusive
CCCn1ccc2c(OCC(=O)NCc3ccccc3Cl)cccc2c1=O	DT40 TDP1 CPT inconclusive, TDP1 cell noCPT 23.1µM (no result: IL1B secr inh, HT1080-NT tox, HT1080 IDH1KD tx)
CCOC(=O)c1c(NC(=O)COC(=O)c2ccc(C)s2)sc2c1CC(C)(C)NC2(C)C	IL1B secr inh -59, DT40 TDP1 CPT inconclusive, TDP1 cell noCPT 18µM
COCCNC(=O)C1CCN(C(=O)c2cc3sccc3n2Cc2ccc(Cl)cc2)CC1	DT40 TDP1 CPT 5.2µM, TDP1 cell noCPT 2.6µM (no result: IL1B secr inh, HT1080-NT tox, HT1080 IDH1KD tx)
Cc1noc(C)c1S(=O)(=O)N(C)C[C@@H]1OCc2cnnn2CCCC(=O)N([C@H](C)CO)C[C@@H]1C	none
Cc1cc(C)cc(N(C)S(=O)(=O)c2nnc(NC(=O)COc3ccc(C)c(C)c3)s2)c1	none (no result: IL1B secr inh, HT1080-NT tox, HT1080 IDH1KD tx)
NC1=NC(=Nc2ccc(S(=O)(=O)N3CCOCC3)cc2)c2ccccc21	IL1B secr inh -50.8, DT40 TDP1 CPT inconclusive
N#Cc1cc(C(=O)c2cc(Cl)ccc2O)cn(CC2CCCO2)c1=O (configuration not stated)	DT40 TDP1 CPT inconclusive, TDP1 cell noCPT 21µM
O=C(O)c1ccc(N=C2SCC(=O)N2Cc2ccccc2)cc1	none
O=S(=O)(c1ccc(F)c(F)c1)N1CCCc2ccccc21	TDP1 cell noCPT inconclusive
COCCN(C(=O)CNC(=O)c1ccco1)C(C(=O)NC1CCCC1)c1ccccc1F (configuration not stated)	none
O=C(CN1C(=O)NC2(CCCc3ccccc32)C1=O)Nc1cccc(S(=O)(=O)N2CCCCC2)c1 (configuration not stated)	DT40 TDP1 CPT inconclusive, TDP1 cell noCPT 16.4µM
CCn1ccnc1CN(C)Cc1cn(-c2ccc(C)cc2)nc1-c1cccc(C)c1	IL1B secr inh -249, DT40 TDP1 CPT inconclusive, HT1080-NT tox inconclusive, HT1080 IDH1KD tx 26µM
COc1cc(NC(=O)COc2cc(O)c3c(c2)OC(C)(C)CC3=O)cc(OC)c1	DT40 TDP1 CPT 16µM, TDP1 cell noCPT 13µM
Cc1ccccc1-c1csc(C(O)c2ccccc2)n1 (configuration not stated)	none
Cc1noc(C)c1S(=O)(=O)N(C)C[C@H]1Oc2ccc(NC(=O)Cc3ccccc3)cc2C(=O)N([C@H](C)CO)C[C@@H]1C	none
COCCn1ccc2c(OCC(=O)Nc3ccccc3OC)cccc2c1=O	IL1B secr inh inconclusive, DT40 TDP1 CPT 18.4µM, TDP1 cell noCPT 20.6µM
CCCCOc1ccc(C2(C)NC(=O)NC2=O)cc1 (configuration not stated)	DT40 TDP1 CPT inconclusive, TDP1 cell noCPT 18.4µM
C=CCN(c1ccccc1)S(=O)(=O)c1cccc2cccnc12	TDP1 cell noCPT inconclusive
O=C1OC(c2cccc([N+](=O)[O-])c2)C2(CCCC2)C(=O)C12CCCCC2 (configuration not stated)	DT40 TDP1 CPT 23µM, TDP1 cell noCPT inconclusive, HT1080-NT tox inconclusive, HT1080 IDH1KD tx 16µM
CCOC(=O)c1c(/N=C/c2cccc(C)c2O)sc2c1CCN(C)C2	TDP1 cell noCPT inconclusive
COc1cccc(Cn2c(=O)c(CCc3ccccc3)nc3cnc(N4CCOCC4)nc32)c1	none (no result: IL1B secr inh, HT1080-NT tox, HT1080 IDH1KD tx)
CSc1ccc(/C=N/NC(=O)c2cccs2)cc1	TDP1 cell noCPT inconclusive
CCC(C)c1ccc(NC(=S)NCCn2cc(Cl)cn2)cc1 (configuration not stated)	IL1B secr inh inconclusive, DT40 TDP1 CPT inconclusive, TDP1 cell noCPT 20.6µM
O=c1oc2ccccc2cc1-c1csc(Cc2nc(-c3ccc(Br)cc3)cs2)n1	DT40 TDP1 CPT inconclusive, TDP1 cell noCPT 16µM
CCOC(=O)c1cc(-c2ccccc2)n(CCC(=O)Nc2cc(C)cc(C)c2)c1C	DT40 TDP1 CPT 15µM, TDP1 cell noCPT 15µM (no result: IL1B secr inh, HT1080-NT tox, HT1080 IDH1KD tx)
CCC/C(O)=C1\C(=O)CC(c2ccccc2)CC1=NCCc1c(C)[nH]c2ccc(C)cc12 (configuration not stated)	DT40 TDP1 CPT 18µM, TDP1 cell noCPT inconclusive
O=C(Nc1ccccc1N1CCN(C(=O)c2ccccc2)CC1)c1ccc(Br)o1	DT40 TDP1 CPT inconclusive, TDP1 cell noCPT 21µM
O=C(CN(Cc1ccccc1Cl)C(=O)CCC(=O)Nc1nccs1)NCC1CCCO1 (configuration not stated)	none
C[C@@H](NC(=O)c1nc[nH]c1C(=O)NCc1ccc(CNC(=O)OC(C)(C)C)cc1)c1ccccc1	DT40 TDP1 CPT inconclusive, TDP1 cell noCPT 23.1µM
CCc1ccc(C2=C/C(=C/c3cccnc3)C(=O)O2)cc1	none
CCOC(=O)c1ccccc1NC(=O)c1nc2nccc(C)n2n1	DT40 TDP1 CPT inconclusive, TDP1 cell noCPT 18µM
